IL1B secr inh: blocks inflammasome-driven IL-1 beta release; THP-1 LPS/ATP IL-1B secretion, AlphaLISA, 16 h; active compounds read low; activity change, % at 57.5 µM; 360,000 tested, 4.7% active; AID 743279; in the data active means activity change below about -50%; inconclusive means mostly about -30% to -49%
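Secreted IL-1B measured by AlphaLISA bead assay after 16 h compound exposure of THP-1 cells; compounds (final up to 57.5 uM) added 1 h before LPS (250 ng/mL) and ATP (1.25 mM) stimulation; lower signal means less secretion.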
TDP1 inh: blocks human tyrosyl-DNA phosphodiesterase 1. Q9NUW8. recombinant TDP1, AlphaScreen DNA substrate cleavage. Potency, µM (doses to about 130 µM), inactives show top-dose activity change, negative = inhibition, usual class: inhibitors. 350,000 tested, 0.28% active. AID 485290; further: potency means the concentration at half of the fitted maximal effect; nearly all actives have a fitted effect of over 40% in size
Target sequence (Q9NUW8 whole entry, looked up): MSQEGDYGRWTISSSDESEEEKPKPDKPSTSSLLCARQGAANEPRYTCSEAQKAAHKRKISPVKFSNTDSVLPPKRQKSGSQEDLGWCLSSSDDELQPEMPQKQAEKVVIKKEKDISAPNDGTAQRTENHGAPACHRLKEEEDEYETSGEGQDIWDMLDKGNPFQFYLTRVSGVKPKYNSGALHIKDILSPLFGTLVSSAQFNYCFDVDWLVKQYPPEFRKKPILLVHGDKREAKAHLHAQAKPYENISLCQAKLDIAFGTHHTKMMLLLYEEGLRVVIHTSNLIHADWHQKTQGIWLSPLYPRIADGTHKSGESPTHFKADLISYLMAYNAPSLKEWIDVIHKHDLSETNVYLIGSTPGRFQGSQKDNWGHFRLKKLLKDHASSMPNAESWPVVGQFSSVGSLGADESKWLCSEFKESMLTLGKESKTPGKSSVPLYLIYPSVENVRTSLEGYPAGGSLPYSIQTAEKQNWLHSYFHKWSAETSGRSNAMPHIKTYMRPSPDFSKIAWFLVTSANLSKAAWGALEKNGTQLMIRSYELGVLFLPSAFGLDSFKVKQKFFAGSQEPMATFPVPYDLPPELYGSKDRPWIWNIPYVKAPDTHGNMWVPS
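Compounds were preincubated with Tdp1 (1 nM final) for 15 min at room temperature before substrate (15 nM final) started a 5 min reaction; beads (10 ug/ml final) were then added for 10 min before AlphaScreen detection.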
DT40 TDP1 no CPT: qHTS for Inhibitors of human tyrosyl-DNA phosphodiesterase 1 (TDP1): qHTS in cells in absence of CPT. DT40 Tdp1-/- hTDP1 cells, no CPT, ATP luminescence, 48 h. 420,000 tested, 15% active. Potency, µM (series often up to 46.2 µM), for inactives: at the highest dose activity change, negative = growth inhibition, most hits filed as inhibitors. AID 686978, 2013; further: potency means the concentration at half of the fitted maximal effect; nearly all actives have a fitted effect of over 55% in size
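Luminescent ATP content (CellTiter-Glo) served as the growth readout. Knockout chicken DT40 cells expressing human TDP1 were exposed to compounds without camptothecin for a minimum 48 hr at 37 °C.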
TDP1 cell CPT: DT40-hTDP1 cell growth loss with CPT; Potency, µM (doses to about 46.2 µM), for inactives: at the top dose activity change, negative = growth inhibition, hits mostly inhibitors; 420,000 tested, 12% active; chicken DT40 Tdp1-/-;hTDP1 cells + 20 nM CPT, ATP luminescence, 48 h; further: potency means the concentration at half of the fitted maximal effect; nearly all actives have a fitted effect of over 55% in size
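Cell growth measured by CellTiter-Glo luminescence after a minimum 48 h, 37 C compound exposure with 20 nM CPT in Tdp1-knockout DT40 cells stably expressing hTDP1, seeded 400/well; qHTS titration format.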
Six1-Eya2 blk: Six1/Eya2 interaction inhibition. Q15475+O00167. activity change, % (test concentration not listed). 360,000 tested, 0.56% active. AlphaScreen GST-Six1/His-Eya2 binding, biochemical; active compounds read low; in the data active means activity change below about -65%; inconclusive means mostly about -30% to -63%
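Homogeneous AlphaScreen proximity assay pairing GST-Six1 with His-tagged Eya2 (added as 5X mix: 250 nM and 500 nM) in 50 mM Tris pH 8.0, 300 mM NaCl, 1 mM TCEP. Glutathione donor and nickel acceptor beads; 1 h, 37 °C, dark.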
CtBP-E1A blk: CtBP/E1A binding inhibition. AlphaScreen GST-E1A/His-CtBP binding, 1536-well; active compounds read low. activity change, % (no concentration beside the values). 340,000 tested, 0.49% active. AID 651724; in the data active means activity change below about -65%; inconclusive means mostly about -30% to -63%
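GST-E1A and His-tagged CtBP (125 nM each as 5X stock) were preincubated with pin-transferred compound for 2 h at 37 °C in the dark, then glutathione donor and nickel acceptor beads were added for 1 h before AlphaScreen reading.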
Starred values were filed as active, the others as inactive; [ ] = remark or other dose. This is a sample that favours compounds with a hit; in the whole collection about 18% have one here. Unless noted, the call rests on the fitted dose curve; in most records, active means well fitted curve in the direction sought with a large enough effect; inconclusive means small, poorly fitted or top-dose-only effect, or another doubt; inactive means no such curve, though single readings can be large; an effect the other way counts as inactive or inconclusive. On the % scale 0 is the no-effect control and ±100 the full control effect.

CN(C(=O)CSc1nc2ccc(NC(=O)c3ccccc3)cc2s1)c1ccccc1 was read as TDP1 inh 4.7%, DT40 TDP1 no CPT inconclusive and TDP1 cell CPT inconclusive.
O=C(CN1C(=O)NC2(CCCC2)C1=O)Nc1ccc(F)c([N+](=O)[O-])c1 was read as IL1B secr inh -66.4*, TDP1 inh 9.7%, DT40 TDP1 no CPT inconclusive, TDP1 cell CPT -12.0%, Six1-Eya2 blk -12.8 and CtBP-E1A blk -11.2.
For Cc1cc(C)cc(N2CC(O)=C(c3nc4ccccc4c(=O)[nH]3)C2=N)c1 the results were IL1B secr inh 47.8, TDP1 inh 2.8%, DT40 TDP1 no CPT 9.2µM*, TDP1 cell CPT 13µM*, Six1-Eya2 blk 1.2 and CtBP-E1A blk 4.8.
Screening Cc1ccc(-c2ccccc2NC(=O)CS(=O)CC(=O)Nc2ccc(C)c(Cl)c2)o1 (centres undefined) returned IL1B secr inh -77.4*, DT40 TDP1 no CPT inconclusive, TDP1 cell CPT inconclusive, Six1-Eya2 blk -22.9 and CtBP-E1A blk -11.0.
For COc1ccc(S(=O)(=O)N2CCCCCC2)cc1NC(=O)CN(C)Cc1ccc2c(c1)OCO2 the results were IL1B secr inh 0.0, TDP1 inh 0.8%[56.1 µM], DT40 TDP1 no CPT 20.6µM*, TDP1 cell CPT inconclusive, Six1-Eya2 blk inconclusive and CtBP-E1A blk inconclusive.
For COc1ccc(NC(=O)c2c(NCc3cccs3)sc3c2CCCCC3)cc1 the results were TDP1 inh 6.6%, DT40 TDP1 no CPT 9.2µM* and TDP1 cell CPT 9.2µM*.
Cc1cc(NC(=O)CCCS(=O)(=O)c2nc(-c3cccs3)cc(C(F)(F)F)n2)no1 was read as IL1B secr inh -69.5*, TDP1 inh -2.0%, DT40 TDP1 no CPT 2.59µM*, TDP1 cell CPT 2.59µM*, Six1-Eya2 blk -4.2 and CtBP-E1A blk -0.4.
Screening Cc1ccc(NC(=O)C(=O)NCC(c2cccnc2)N2CCN(C)CC2)cc1 (centres undefined) returned TDP1 inh 6.5%, DT40 TDP1 no CPT -7.9% and TDP1 cell CPT -12.0%.
COc1ccccc1Cn1c(=O)c2ccccc2n2c(Sc3ncnc4sccc34)nnc12 was read as IL1B secr inh -85.3*, TDP1 inh 2.0%, DT40 TDP1 no CPT 20.6µM*, TDP1 cell CPT 20.6µM*, Six1-Eya2 blk -4.8 and CtBP-E1A blk -3.7.
`COc1ccc(CNC(=O)CN2CCN(S(=O)(=O)c3cccs3)CC2)cc1OC` gave IL1B secr inh 15.9, TDP1 inh 2.3%, DT40 TDP1 no CPT 4.7%, TDP1 cell CPT -10.0%, Six1-Eya2 blk -1.5 and CtBP-E1A blk 7.3.
For CCCC(=O)Nc1ccc(C(=O)N/N=C/c2cccnc2)cc1 the results were IL1B secr inh 2.4, TDP1 inh 2.6%, DT40 TDP1 no CPT 9.8%, TDP1 cell CPT 8.6%, Six1-Eya2 blk -0.1 and CtBP-E1A blk -3.1.
For COCCNC(=O)/C(C#N)=C/C=C/c1ccccc1 the results were IL1B secr inh -92.8*, TDP1 inh 2.9%, DT40 TDP1 no CPT inconclusive, TDP1 cell CPT -24.7%, Six1-Eya2 blk -0.2 and CtBP-E1A blk -1.5.
Screening C=CCN(c1ccccc1)S(=O)(=O)c1cccc(C(=O)NCC(c2ccccc2OC)N2CCCC2)c1 (centres undefined) returned IL1B secr inh inconclusive, TDP1 inh 8.2%, DT40 TDP1 no CPT 18.4µM*, TDP1 cell CPT 18.4µM*, Six1-Eya2 blk -13.0 and CtBP-E1A blk -3.1.
Clc1ccc(Cl)c(OCCCCN2CCCCC2)c1 was read as IL1B secr inh 0.0, DT40 TDP1 no CPT inconclusive, TDP1 cell CPT 18.4µM*, Six1-Eya2 blk -9.2 and CtBP-E1A blk -16.0.
`CC(=O)N1CCN(C(=O)C(=O)Nc2c3c(nn2-c2ccc(Cl)cc2)CSC3)CC1` gave TDP1 inh -2.6%, DT40 TDP1 no CPT -13.2% and TDP1 cell CPT -0.5%.
`CN(C)S(=O)(=O)c1cc(C(=O)O)c(NC2CCCCC2)cc1Cl` gave IL1B secr inh 12.5, TDP1 inh 0.5%, DT40 TDP1 no CPT -16.5%, TDP1 cell CPT 0.7%, Six1-Eya2 blk 2.6 and CtBP-E1A blk 1.4.
COc1cc(/C=C2/SC(=S)N(Cc3ccccc3)C2=O)cc(Cl)c1O was read as IL1B secr inh 15.5, DT40 TDP1 no CPT 13µM*, TDP1 cell CPT 16.4µM* and Six1-Eya2 blk -1.1.
CCC(=O)N1c2ccccc2CC1C(=O)NCCCN1CCN(c2ccc(F)cc2)CC1 (centres undefined) was read as TDP1 inh 1.2%, DT40 TDP1 no CPT inconclusive and TDP1 cell CPT inconclusive.
For Cc1cccc(NC(=O)C(=O)NCC(c2cccnc2)N2CCc3ccccc32)c1C (centres undefined) the results were TDP1 inh -1.3%, DT40 TDP1 no CPT 23.1µM* and TDP1 cell CPT 18.4µM*.
Screening Cc1cc(=S)cc(C)n1CCCn1ccnc1 returned IL1B secr inh 9.3, TDP1 inh 2.1%, DT40 TDP1 no CPT 6.4%, TDP1 cell CPT 0.3%, Six1-Eya2 blk -1.6 and CtBP-E1A blk -1.2.
Screening COCCn1c(-c2ccc(Br)cc2)csc1=Nc1cccnc1 returned IL1B secr inh -78.5*, TDP1 inh 6.0%, DT40 TDP1 no CPT 18.4µM*, TDP1 cell CPT 16.4µM*, Six1-Eya2 blk -25.3 and CtBP-E1A blk 0.8.
For O=C(CSc1nc(-c2cccs2)nc2cc(=O)[nH]n12)Nc1ccccc1F the results were DT40 TDP1 no CPT -19.9% and TDP1 cell CPT -2.8%.
For COc1cc(-c2cc(OC)c3c(C)oc(C)c3c(=O)c2)ccc1OC(=O)c1ccc(C)cc1 the results were TDP1 inh 3.6%, DT40 TDP1 no CPT 5.8µM* and TDP1 cell CPT 5.17µM*.
COc1ccc(NC(=O)CCSc2ccc(C)cc2)cc1S(=O)(=O)Nc1ccccc1Cl was read as IL1B secr inh 24.5, TDP1 inh 2.7%, DT40 TDP1 no CPT 13µM*, TDP1 cell CPT inconclusive, Six1-Eya2 blk 0.7 and CtBP-E1A blk -2.5.
CC(CNC(=S)Nc1cc(F)cc(F)c1)CSc1ccc(Cl)cc1 (centres undefined) was read as IL1B secr inh -97.4*, TDP1 inh 5.5%, DT40 TDP1 no CPT 25.9µM*, TDP1 cell CPT inconclusive, Six1-Eya2 blk 0.1 and CtBP-E1A blk -3.3.
Screening Cc1ccccc1-c1nc(CN2CCC(C(=O)NCc3ccc(F)cc3)CC2)c(C)o1 returned TDP1 inh 2.3%, DT40 TDP1 no CPT 20.6µM* and TDP1 cell CPT 16.4µM*.
For O=C(c1ccc([N+](=O)[O-])o1)N1CCN(c2nc3ccc(F)cc3s2)CC1 the results were IL1B secr inh -16.4, TDP1 inh -5.3%, DT40 TDP1 no CPT 23.1µM*, TDP1 cell CPT 20.6µM*, Six1-Eya2 blk 19.0 and CtBP-E1A blk 18.0.
